Experimental findings from PubChem BioAssay (NCATS) are described below.

Structures are written as SMILES. Results filed as inconclusive are left out. Active and inactive are the calls of the source. Calls follow the shape of the dose curve; as a rule, active = well fitted cell-killing curve with a large enough effect; inconclusive = small, poorly fitted or top-dose-only effect, or effect the other way; inactive = no such curve, though single readings can be large or run the other way.
Potency is read from the fitted curve at half-maximal effect.

The nature of the experiment: Quantitative High-Throughput drug screen in 47 multiple myeloma cell lines against the NCATS MIPE library collection: KMS12PE_JCRB cell viability assay (AID 1918972). Also: nearly all actives have a fitted effect of over 30% in size. The conditions noted are these: KMS12PE myeloma viability, CellTiter-Glo ATP, 48 h; series mostly up to 45.8 µM; viability: at the top concentration. The source says:
PI: Beverly A. Mock Ph.D.
Laboratory of Cancer Biology and Genetics,
Center for Cancer Research, National Cancer Institute,
National Institute of Health, Bethesda, Maryland
Drug resistance and disease progression are common in multiple myeloma (MM) patients, underscoring the need for new therapeutic combinations. […] We hypothesized that effective combinations would reduce MYC expression and enhance p16 activity. […] These preclinical data identify potentially useful drug combinations for evaluation in drug-resistant MM and reveal potential mechanisms of combined drug sensitivity.
Described herein is the primary MIPE qHTS used to cherrypick compounds. Validated compounds were then further tested for potential synergistic activiy.
[1] Peat TJ, Gaikwad SM, Dubois W, Gyabaah-Kessie N, Zhang S, Gorjifard S, Phyo Z, Andres M, Hughitt VK, Simpson RM, Miller MA, Girvin AT, Taylor A, Williams D, D'Antonio N, Zhang Y, Rajagopalan A, Flietner E, Wilson K, Zhang X, Shinn P, Klumpp-Thomas C, McKnight C, Itkin Z, Chen L, Kazandijian D, Zhang J, Michalowski AM, Simmons JK, Keats J, Thomas CJ, Mock BA. Drug combinations identified by high-throughput screening promote cell cycle transition and upregulate Smad pathways in myeloma. Cancer Lett. 2023 Aug 1;568:216284. doi: 10.1016/j.canlet.2023.216284. Epub 2023 Jun 24. PMID: 37356470; PMCID: PMC10408729.
SEQUENCE No. (e.g., 1, 2, 3, etc.); […] (e.g., Cells, Incubation, Reagent, etc.); VALUE and DESCRIPTION.
1; Cells; 5 uL; white, solid bottom 1536-well Greiner assay plate.
2; Compounds; 23 nL; Kalypsis pin tool (Wako USA) equipped with a 1536-well pin head to transfer to the assay plates.
3; Incubation; 48 hours; 37C incubation.
4; Reagent;5uL; CellTiter Glo (Promega).
5; Detector; 425V; Luminescence; Viewlux PerkinElmer.
NOTES (numbers refer to Sequence numbers above)
1. The cell-based screening methods employed in this study were like those previously published. Briefly, the corresponding myeloma cell lines were screened in 1,536-well plates with 500 cells, 5-uL per well for inhibition of cell viability (assessed by measuring ATP levels with CellTiterGlo).
2. NCATS MIPE 4.0 library of approved and investigational drugs were added using the Kalypsis pin tool. Wells treated with DMSO only for 100% viability and media only wells for 0% viability were used as controls.
3. The assay plates were covered and incubated for 48 hours in a 37C, 5% CO2 incubator with controlled humidity.
4. After 48 hours, CellTilter-GloTM luminescent substrate mix (Promega) reagent was added to the assay plate and plates we incubated for 5 min at room temperature.
5. Signal was measured as median relative luminescence units on a ViewLux (PerkinElmer) multiplate reader.
[1] Heske CM, Davis MI, Baumgart JT, Wilson K, Gormally MV, Chen L, Zhang X, Ceribelli M, Duveau DY, Guha R, Ferrer M, Arnaldez FI, Ji J, Tran HL, Zhang Y, Mendoza A, Helman LJ, Thomas CJ. Matrix Screen Identifies Synergistic Combination of PARP Inhibitors and Nicotinamide Phosphoribosyltransferase (NAMPT) Inhibitors in Ewing Sarcoma. Clin Cancer Res. 2017 Dec 1;23(23):7301-7311. doi: 10.1158/1078-0432.CCR-17-1121. Epub 2017 Sep 12. PMID: 28899971; PMCID: PMC6636827.
Take `CO[C@H]1C=CC=C(C)C(=O)NC2=CC(=O)C(NCCN(C)C)=C(C[C@@H](C)C[C@H](OC)[C@@H](O)[C@@H](C)C=C(C)[C@@H]1OC(N)=O)C2=O`: the Potency is 0.0662 µM (active). What is called viability is a read-out of living cells in per cent, often relative to untreated cells. For `CC1(C)O[C@H]2C[C@@H]3[C@H]4CCC5=CC(=O)C=C[C@]5(C)[C@@]4(F)[C@@H](O)C[C@]3(C)[C@]2(C(=O)CO)O1`, the “viability” value was 93.3% (inactive). For the compound `CC(C)(C(=O)NCC(F)(F)C(F)(F)F)C(=O)N[C@@H]1C(=O)Nc2ccccc2-c2ccccc21`, the Potency was 16.6 µM (active). Regarding `COc1ccc(C2CC(c3ccccc3)=NN2c2ccc(S(N)(=O)=O)cc2)cc1` (stereo not given), the Potency is 11.8 µM (active). Regarding `Cc1cccc(Nc2nc(-c3ccncc3)cs2)c1`, the Potency is 14.8 µM (active). As for `CC(C(=O)O)c1ccc(-c2ccccc2)c(F)c1` (stereo not given), the “viability” value was 129% (inactive).

`N#CC(=C(N)Sc1ccccc1N)C(C#N)=C(N)Sc1ccccc1N`: the Potency was 23.5 µM (active).

For the compound `COc1cc2ncnc(Nc3ccc(F)c(Cl)c3)c2cc1OCCCN1CCOCC1`, the Potency was 3.03 µM (active). `COc1cc(NC(=O)c2ccc(-c3ccc(Cl)cc3)o2)cc(OC)c1`: the Potency was 20.9 µM (active). On to `CC[C@]1(O)C[C@@H]2CN(CCc3c([nH]c4ccccc34)[C@@](C(=O)OC)(c3cc4c(cc3OC)N(C=O)[C@@H]3C45CCN4CC=C[C@](CC)([C@H]45)[C@@H](OC(C)=O)[C@]3(O)C(=O)OC)C2)C1` (stereo not given in full), for which the “viability” value is 76.6% (inactive). Turning to `O=C(NCc1ccncc1)C12C[C@H]3C[C@@H](C1)CC(c1ccc(Cl)cc1)(C3)C2`, the Potency was 26.4 µM (active). As for `C=CCc1ccc(O)c(-c2ccc(O)c(CC=C)c2)c1`, the Potency was 20.9 µM (active).

In the case of `O=C(Nc1ccccc1Br)N[C@@H]1CCN(c2ccc(C(F)(F)F)cn2)C1`, the “viability” value was 123% (inactive).

As to `N#Cc1ccc(NC(=O)Nc2ccccc2Br)c2n[nH]nc12`, the Potency was 9.35 µM (active).

As for `O=c1cc(-c2cccc3c2Sc2ccccc2S3)oc(N2CCOCC2)c1`, the Potency was 16.6 µM (active).

Regarding `CN(C)c1cc(NC(=O)CNC(C)(C)C)c(O)c2c1C[C@@H]1C[C@H]3[C@H](N(C)C)C(=O)C(C(N)=O)=C(O)[C@@]3(O)C(=O)C1=C2O`, the “viability” value was 97.9% (inactive). For `O=c1c(-c2ccc(O)cc2)coc2cc(O[C@@H]3O[C@H](CO)[C@H](O)[C@H](O)[C@H]3O)ccc12`, the “viability” value is 123% (inactive). On to `CC(C)(C)Cn1c(N)nc2ccc(-c3[nH]c(C(C)(C)C)nc3-c3ccc(F)cc3)nc21`, for which the “viability” value was 80.2% (inactive). In the case of `CN(C)Cc1cccc(N=C(c2ccccc2)c2c(O)[nH]c3cc(C(=O)N(C)C)ccc23)c1`, the Potency is 16.6 µM (active).

Turning to `NC(=O)c1ccc2nc(-c3ccc(Oc4ccc(Cl)cc4)cc3)[nH]c2c1`, the Potency is 9.35 µM (active).

As to `CC(C)=CC[C@@H](O)C1=CC(=O)c2c(O)ccc(O)c2C1=O`, the Potency was 18.7 µM (active). For `OC[C@H]1O[C@@H](Oc2cc(O)cc(C=Cc3ccc(O)cc3)c2)[C@H](O)[C@@H](O)[C@H]1O`, the “viability” value was 87.2% (inactive). Same read-out and setting: as for `C[N+]1(C)[C@@H]2CC(OC(=O)[C@H](CO)c3ccccc3)C[C@H]1[C@H]1O[C@@H]12` (stereo not given in full), the figure is 128% (inactive); as for `N#C[C@H]1C[C@H]2C[C@@H]2N1C(=O)[C@@H](N)C12CC3CC(CC(O)(C3)C1)C2`, 127% (inactive); as for `O=c1cc(-c2ccccc2)oc2cc(O)c(O)c(O)c12`, 114% (inactive). For the compound `CC1(C)CCC[C@@]2(C)[C@@H]1CC[C@@]1(C)OC(=O)C[C@H]21`, the Potency was 14.8 µM (active). With `CC=CC[C@@H](C)C(=O)[C@H]1C(=O)N[C@@H](C(C)C)C(=O)N(C)CC(=O)N(C)[C@@H](CC(C)C)C(=O)N[C@@H](C(C)C)C(=O)N(C)[C@@H](CC(C)C)C(=O)N[C@@H](C)C(=O)N[C@H](C)C(=O)N(C)[C@@H](CC(C)C)C(=O)N(C)[C@@H](CC(C)C)C(=O)N(C)[C@@H](C(C)C)C(=O)N1C`, the “viability” value was 110% (inactive).

As for `CC(=Cc1ccccc1)C=C1SC(=S)N(CC(=O)O)C1=O`, the “viability” value is 127% (inactive). Turning to `CC(C)(C)OC(=O)N[C@H]1CCCCCC=C[C@@H]2C[C@@]2(C(=O)NS(=O)(=O)C2CC2)NC(=O)[C@@H]2C[C@@H](OC(=O)N3Cc4cccc(F)c4C3)CN2C1=O`, the Potency is 13.2 µM (active). As to `CN1[C@@H]2CCC[C@@H]1CC(NC(=O)c1nn(C)c3ccccc13)C2` (stereo not given in full), the “viability” value is 103% (inactive). `CCOC(=O)C1=C(N)Oc2ccc(Br)cc2C1C(C#N)C(=O)OCC` (stereo not given): the Potency is 18.7 µM (active). For `O=C1C[C@@H](c2ccc(O)cc2)Oc2cc(O)cc(O)c21`, the “viability” value was 120% (inactive).

Turning to `COc1cc2nc(-c3ccc(N4CCN(C)CC4)cc3)nc(NCCN3CCOCC3)c2cc1OC`, the Potency is 0.209 µM (active). The same measure, in the same setting: the value for `O=C1NC(=O)C(=Cc2ccc(-c3ccc(F)cc3)o2)S1` was 4.18 µM (active); that for `O=C(O)CCC1CCC(c2cc(F)ccc2F)(S(=O)(=O)c2ccc(Cl)cc2)CC1` (stereo not given) was 13.2 µM (active); that for `COc1ncc(-c2ccc3nccc(-c4ccnnc4)c3c2)cc1NS(=O)(=O)c1ccc(F)cc1F` was 0.0935 µM (active). Turning to `O=C(O)c1c(Cl)c(Cl)c(Cl)c(Cl)c1-c1c2cc(I)c(=O)c(I)c-2oc2c(I)c(O)c(I)cc12`, the Potency was 10.5 µM (active). For `O=C(CCN1CCN(C(=O)OCc2cc(Cl)cc(Cl)c2)CC1)c1ccc2[nH]c(=O)oc2c1`, the “viability” value was 130% (inactive). Turning to `CCc1ccc(OCc2ccccc2C(=O)Nc2ccc3nc(C)cc(N)c3c2)cc1`, the Potency is 0.935 µM (active). Regarding `C[C@]12CC[C@@H]3c4ccc(O)cc4C[C@@H](CCCCCCCCCS(=O)CCCC(F)(F)C(F)(F)F)[C@H]3[C@H]1CC[C@H]2O` (stereo not given in full), the Potency is 7.43 µM (active).
